Compound activity (PubChem BioAssay)
WRN helicase inh: inhibitors of human WRN helicase | Q14191 | WRN helicase unwinding, fluorescent forked duplex, kinetic | Potency, µM (top dose mostly 114 µM), without a hit: at the top dose activity change, negative = inhibition, usual class: inhibitors | 0.46% of 360,000 active; also: potency is read from the fitted curve at half-maximal effect; nearly all actives have a fitted effect of over 55% in size
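Kinetic red-fluorescence monitoring (525/598 nm) tracks WRN helicase activity after 100 nM fluorophore-quencher forked duplex and 2 mM ATP are added to 20 nM enzyme pretreated 15 min at room temperature with compound.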
USP2a block: USP2a (human) protease inhibition. O75604. 0.01% of 330,000 active. USP2 core, Ub-CHOP2 coupled fluorogenic reporter, 485/531. Potency, µM (series often up to 38.3 µM), for the others: top-dose activity change, negative = inhibition, hits mostly inhibitors;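 also: potency is read from the fitted curve at half-maximal effect; plate controls were DMSO wells for no effect and full inhibition by NEM control for full effect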
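Cell-free coupled assay: 10nM USP2 core preincubated 30min RT with compound in Tris-HCl pH 8.0/CaCl2/CHAPS buffer, then 25nM Ub-CHOP2 and 25nM reporter substrate; fluorescence (Ex 485/Em 531) read after 60min RT, normalized to NEM inhibition, concentration-response curves fitted.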
PI5P4K alpha inh: blocks human PI5P4K alpha kinase activity; P48426; PI5P4Kalpha enzyme, ADP-Glo luminescence, 60 min; active compounds read low; max response, %; 1.2% of 330,000 active; active = max response of -50% or lower; inconclusive = between -30% and -50%; inactive = -30% or higher; also: value at the top dose of about 77 µM
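Quantitative HTS of the MLSMR library against PI5P4Kalpha with substrate. ATP added last at 5 microM final; room temperature, 60 minutes. Remaining ATP depleted, ADP converted and read as luminescence.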
PLK1 PBD inh: blocks phosphopeptide binding to human PLK1 polo-box domain. 2.8% of 360,000 active. Plk1 PBD binding of FITC phosphopeptide, fluorescence polarization. Potency, µM, inactives show max response, negative = inhibition, usual class: inhibitors; also: potency is read from the fitted curve at half-maximal effect; series mostly up to about 57 µM; nearly all actives have a fitted effect of over 65% in size
USP1 inh: blocks the human USP1/UAF1 deubiquitinase complex. O94782. recombinant USP1/UAF1, Ub-Rhodamine cleavage fluorescence. Potency, µM (highest dose often 57.1 µM), for inactives: at the highest dose activity change, negative = inhibition, usual class: inhibitors. 0.23% of 390,000 active; also: potency is read from the fitted curve at half-maximal effect; nearly all actives have a fitted effect of over 60% in size
Target sequence (O94782 whole entry, looked up): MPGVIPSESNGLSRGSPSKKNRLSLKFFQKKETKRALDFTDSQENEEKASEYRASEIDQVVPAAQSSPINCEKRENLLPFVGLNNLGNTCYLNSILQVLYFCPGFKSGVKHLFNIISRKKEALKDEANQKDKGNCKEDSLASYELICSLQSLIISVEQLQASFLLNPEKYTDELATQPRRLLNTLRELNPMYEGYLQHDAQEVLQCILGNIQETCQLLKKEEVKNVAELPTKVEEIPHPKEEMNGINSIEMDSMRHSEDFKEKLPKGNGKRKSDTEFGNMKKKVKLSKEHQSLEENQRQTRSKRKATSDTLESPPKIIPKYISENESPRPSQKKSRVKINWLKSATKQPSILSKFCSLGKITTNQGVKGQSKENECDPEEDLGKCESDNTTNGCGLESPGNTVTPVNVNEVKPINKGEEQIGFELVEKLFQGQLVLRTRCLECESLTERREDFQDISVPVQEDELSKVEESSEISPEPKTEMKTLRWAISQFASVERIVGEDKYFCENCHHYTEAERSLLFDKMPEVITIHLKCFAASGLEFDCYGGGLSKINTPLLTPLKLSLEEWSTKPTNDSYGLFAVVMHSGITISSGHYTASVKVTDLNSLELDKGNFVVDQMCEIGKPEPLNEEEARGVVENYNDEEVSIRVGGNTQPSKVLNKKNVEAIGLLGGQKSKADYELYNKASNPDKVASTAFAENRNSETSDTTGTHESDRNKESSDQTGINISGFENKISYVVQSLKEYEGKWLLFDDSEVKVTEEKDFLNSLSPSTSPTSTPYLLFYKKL
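USP1/UAF1 complex (1 nM) preincubated 15 min at room temperature with compound, then Ub-Rho substrate (150 nM final) added. Kinetic fluorescence at 480/540 nm over 6 reads at 60 s intervals; 50 mM HEPES pH 7.8, 0.5 mM EDTA, 0.1 mg/ml BSA, 1 mM TCEP, 0.01% Tween-20.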
TbPYK inh: Trypanosoma brucei pyruvate kinase inhibition, cherry-pick confirmation | recombinant TbPYK, Kinase-Glo ATP luminescence | 67% of 890 active | shares compounds with PLK1 PBD inh | Potency, µM (titrated, usually from 76.9 µM), for inactives: top-dose activity change, negative = inhibition, hits mostly inhibitors; also: potency is read from the fitted curve at half-maximal effect; nearly all actives have a fitted effect of over 70% in size
TbPYK ADP-Glo: inhibits T. brucei pyruvate kinase in orthogonal ADP-Glo assay | shares compounds with PLK1 PBD inh | recombinant TbPYK, ADP-Glo luminescence, 60 min | Potency, µM (doses to about 76.9 µM), for the others: top-dose activity change, negative = inhibition, most hits filed as inhibitors | 62% of 890 active | AID 720584; also: potency is read from the fitted curve at half-maximal effect; nearly all actives have a fitted effect of over 75% in size
* = called active by the depositor; ? = inconclusive; / = no result shown; [ ] = dose if it differs, or a comment. Rows were chosen to be rich in hits. Some 3.3% of all compounds tested hit in one or more screens of this group. Unless noted, calls follow the shape of the dose curve; as a rule, active = well fitted curve in the direction sought with a large enough effect; inconclusive = small, poorly fitted or top-dose-only effect, or another doubt; inactive = no such curve, though single readings can be large; an effect the other way counts as inactive or inconclusive. Unless noted, % is scaled to controls: 0 for no effect and ±100 for the full control effect.

SMILES	WRN helicase inh	USP2a block	PI5P4K alpha inh	PLK1 PBD inh	USP1 inh	TbPYK inh	TbPYK ADP-Glo
CCCCCC(=O)NNC(=S)NC(=O)c1cccc([N+](=O)[O-])c1	-2.0%	1.2%	-28.6	15µM*	-17.6%	11.2µM*	14.1µM*
O=C1c2sc3nc4n(c(=O)c3c2CCC1Br)CCCCC4 (stereo unspecified)	-33.2%	-2.1%	-28.9	-1.2%	-18.3%	3.98µM*	5.62µM*
Cc1cccc(N2CCN(c3ccc4cc(S(=O)(=O)N5CCC(C)CC5)ccc4n3)CC2)c1C	/	/	/	/	-18.8%	/	/
C[C@@H]1O[C@@H](O[C@@H]2[C@@H](O)[C@H](OCCc3ccc(O)c(O)c3)O[C@H](CO)[C@H]2OC(=O)/C=C/c2ccc(O)c(O)c2)[C@H](O)[C@H](O)[C@H]1O	-23.3%	5.7%	-26.3	-0.2%	-21.7%	31.6µM*	?
Cn1c(=O)c2c(nc(SCC(=O)O)n2Cc2cc3c(cc2Cl)OCO3)n(C)c1=O	-17.3%	2.8%	/	-5.6%	-10.1%	2µM*	3.98µM*
c1cc2c(cc1CN1CCOCC1)OCO2	-11.9%	-2.6%	/	-6.6%	-6.0%	12.2%	-3.4%
Cc1ccc(/C=C/C(=O)N2CCN(S(=O)(=O)c3ccc(C)c(C)c3)CC2)o1	?	3.8%	-73.5*	23.8µM*	-15.2%	12.6µM*	15.8µM*
CCOC(=O)CCSc1nc(N2CCOCC2)c2c(c1C#N)CC(C)(C)OC2	4.1%[57.1 µM]	-0.9%	3.6	-10.4%	-6.7%	11.2µM*	11.2µM*
O=C(NCC(c1ccc2c(c1)OCO2)N1CCOCC1)c1ccc(F)cc1 (stereo unspecified)	/	/	/	/	-6.4%	/	/
O=C(O)Cc1ccc2sc(-c3ccccc3)nc2c1	0.9%	2.4%	-14.2	0.2%	-5.3%	31.6µM*	6.6%
C=CCN1C(=O)S/C(=C\c2ccc(N3CCOCC3)cc2C)C1=O	26.1%	15.0%	2.9	15.5%	-17.0%	/	/
CC1=C(C#N)C(=O)NC(=O)/C1=C/c1ccc(-c2ccc(S(N)(=O)=O)cc2)o1	?	1.5%	-95.9*	9.47µM*	?	-16.8%	-22.2%
CCn1c(CCNC(=O)c2cccs2)nnc1SCC(=O)c1ccc(OC)cc1	-1.8%	/	/	?	-14.3%	0.891µM*	14.1µM*
COC(=O)C1=C(C(=O)OC)C(C(=O)OC)C(C(=O)OC)C(C(=O)OC)(C(=O)OC)C(C(=O)OC)=C1C(=O)OC (stereo unspecified)	?	/	-0.5	10.6µM*	-0.4%	28.2µM*	35.5µM*
O=C(CCc1nc2cccnc2n1Cc1cccs1)Nc1cccc(Cl)c1	/	/	/	/	-9.5%	/	/
Cc1ccc(N2CCN(C(=O)c3c(C)oc4nc(C)nc(N5CCCC5)c34)CC2)c(C)c1	/	/	/	/	-17.1%	/	/
CC(=O)NCCOc1nc(N(C)C)nc(N2CCOCC2)n1	2.2%	1.9%	-1.8	-1.9%	-18.9%	/	/
CN(C)/C=N/C(=S)Nc1cc(Cl)cc(Cl)c1	0.9%	0.0%	1.6	-12.4%	-18.8%	/	/
COCCN=C1NN=C(c2ccc(C)c([N+](=O)[O-])c2)CS1	11.7%	-1.6%	-27.6	26.7µM*	-20.1%	?	?
CCCC[C@@H]1C=C(C(=O)O)[C@H](c2ccc(CC)cc2)N1S(=O)(=O)c1ccc(C)cc1	0.0%	-5.4%	0.9	-25.8%	-8.6%	/	/
O=[N+]([O-])c1ccccc1-c1ccc(C(=S)N2CCCC2)o1	?	0.3%	?	2.67µM*	?	17.8µM*	31.6µM*
CCc1cccc(NC(=O)c2ccc(CNS(=O)(=O)c3ccc4c(c3)C(C)(C)C(=O)N4C)cc2)c1	/	/	/	/	-10.4%	/	/
CCN(CC)C(=S)Sc1c(-c2ccccc2)c2cc(Cl)ccc2[nH]c1=O	-11.3%	0.2%	-19.6	?	-11.3%	?	14.1µM*
COc1cc(/C=C/c2ccccc2)cc(OC)c1	1.5%	/	14.5	-0.6%	-22.2%	/	/
CCc1cccc(C)c1NC(=O)Cn1ccn(-c2cccc(OC)c2)c(=O)c1=O	/	/	/	/	-12.9%	/	/
SMILES	WRN helicase inh	USP2a block	PI5P4K alpha inh	PLK1 PBD inh	USP1 inh	TbPYK inh	TbPYK ADP-Glo
O=[N+]([O-])c1cc(-c2ccc(C(=S)N3CCOCC3)o2)ccc1Cl	9.1%	-2.4%	-29.5	2.67µM*	?	15.8µM*	15.8µM*
O=C(CC(c1cccs1)N1Cc2ccccc2C1=O)Nc1ccccc1F (stereo unspecified)	/	/	/	/	-13.6%	/	/
CCC(=O)N1CCCc2cc(S(=O)(=O)N3CCCc4ccccc43)ccc21	-0.6%[57.1 µM]	-3.4%	1.2	-12.4%	-4.2%	15.8µM*	31.6µM*
COc1ccc(C(=O)/C=C/C(=O)N(CC(=O)NC2CCCCC2)Cc2cccs2)c(O)c1	-9.1%	0.3%	-17.6	6.7µM*	-29.6%	4.47µM*	14.1µM*
O=C(Cn1c(=O)nc(-c2ccccc2)c2cc(Cl)ccc21)N1CCN(c2ccc(F)cc2)CC1	/	/	/	/	-19.6%	/	/
Cc1ccc(S(=O)(=O)NNC(=O)C2CCN(S(=O)(=O)c3ccc(C)cc3)CC2)cc1	1.4%	0.7%	3.7	-7.3%	-7.3%	3.5%	-3.4%
Cc1ccc(S(=O)(=O)NNc2ccccc2)c(C)c1	50.1µM*	4.6%	?	21.2µM*	-7.7%	15.8µM*	?
CC(C)c1cc2c(c(O)c1O)[C@@]13CCCC(C)(C)C1CC2OC3=O (stereo partly specified)	-2.4%	2.9%	-74.6*	6.7µM*	-22.0%	1.78µM*	3.55µM*
Brc1cc2c(cc1/C=N/Nc1nc3ccccc3s1)OCO2	3.1%	1.9%	2.7	-0.6%	-23.3%	/	/
Cc1cc(N2CCOCC2)ccc1/C=C1/SC(=O)NC1=O	?	0.2%	-4.8	-11.0%	-11.5%	?	39.8µM*
COc1ccccc1C(=O)N/C(=C\c1cn(C)c2ccccc12)C(=O)NCCCN1CCOCC1	-3.4%	1.8%	1.9	-2.4%	-27.2%	/	/
COCCNC(=O)Cc1ccc(Br)cc1	-0.3%	0.5%	/	-4.4%	-6.0%	/	/
Cc1ccc(-c2nc(C(=O)NCc3ccccc3Cl)c3n2CCCCC3)cc1	/	/	/	/	-26.0%	/	/
CNS(=O)(=O)c1cn(CC(=O)N2CCN(c3ccc(C)cc3C)CC2)cc1S(=O)(=O)NC	/	/	/	/	1.5%	/	/
Cc1ccc(Cl)cc1NC(=O)Cn1nc2c(cc1=O)CC(C)CC2 (stereo unspecified)	/	/	/	/	-4.0%	/	/
CCOC(=O)c1cc(C)n(CC2CCC(C(=O)Nc3cccc(C(C)=O)c3)CC2)c1C (stereo unspecified)	/	/	/	/	2.5%	/	/
COC(=O)COc1ccc(C2Nc3c(Cl)ccc(C(=O)O)c3C3C=CCC32)cc1 (stereo unspecified)	22.4µM*	3.5%	-57.2*	21.2µM*	?	?	?
CCSc1ncc(Cl)c(C(=O)Nc2nc3ccc(S(C)(=O)=O)cc3s2)n1	/	/	/	/	-21.6%	/	/
COc1ccc(-c2nc(C)c(CCNS(=O)(=O)c3cc(C)c(C)cc3C)s2)cc1	/	/	/	/	-17.3%	/	/
COCCNC(=O)CC(NS(=O)(=O)c1ccc(C)cc1)c1ccco1 (stereo unspecified)	-15.7%	-1.4%	-6.8	0.7%	-16.7%	/	/
